Test results reported in PubChem BioAssay (EPA / NIEHS).
Activity calls are given as the source filed them. The calls were made as follows: active = hit-call score of the fitted dose curve at least 0.9, where 1 is the maximum; inactive = score below 0.9.

Experiment: ATG_MRE_CIS: Attagene CIS-FACTORIAL HepG2 Assay for human Metal Responsive Element (MRE) (AID 2282954)
Conditions: HepG2 MRE cis-reporter transcription, Attagene multiplex; actives raise or lower the signal
Procedure: ATG_CIS is a cell-based, multiplexed-readout assay that uses HepG2, a human liver cell line, with measurements taken at 24 hours after chemical dosing in a 24-well plate.ATG_MRE_CIS is one of 52 assay component(s) measured or calculated from the ATG_CIS assay. It is designed to make measurements of mRNA induction, a form of inducible reporter, as detected with fluorescence intensity signals by Reverse transcription polymerase chain reaction (RT-PCR) and Capillary electrophoresis technology.Data from the assay component ATG_MRE_CIS was analyzed into 1 assay endpoint. This assay endpoint, ATG_MRE_CIS, was analyzed with bidirectional fitting relative to DMSO as the negative control and baseline of activity. Using a type of inducible reporter, measures of mRNA for gain or loss-of-signal activity can be used to understand the reporter gene at the transcription factor-level as they relate to the gene MTF1. Furthermore, this assay endpoint can be referred to as a primary readout, because this assay has produced multiple assay endpoints where this one serves a reporter gene function. To generalize the intended target to other relatable targets, this assay endpoint is annotated to the dna binding intended target family, where the subfamily is zinc finger.
Human liver HepG2 cells are transiently transfected with multiple reporter transcription units (MRTUs) in 6-well plates using FuGene 6 reagent (Roche; 3 ml FuGene/1 mg DNA). The MRTU constructs are regulated by a cis-regulating element (promoter). […] A major difference between the CIS and TRANS system is that in CIS activities of endogenous TFs are measured, whereas the TRANS assay evaluates changes in activities of exogenous, chimeric NR-Gal4 proteins. […] At the end of 24 hour incubation, total RNA was isolated using TriZol reagent (Invitrogen). The isolated RNA is then reverse-transcribed using oligo(dT) primer and Mo-MLV reverse transcriptase (Invitrogen) with DNAse I (Ambion) treatment for 30 min. The one-tenth of the produced cDNA was amplified by PCR using Taq DNA polymerase (Invitrogen) and two reporter sequence-specific primers. The PCR products were fluorescently labeled by primer extension with 6-arboxyfluorescein (6-FAM) 5'-labeled reporter sequence-specific primer (2 min at 95 C, 20 s at 68 C and 10 min at 72 C) and these products were digested with 5U of HpaI (New England Biolabs) for 2h at 37 C. The fragments were purified using Qiaquick PCR columns (Qiagen), analyzed on an ABI 3130xL genetic analyzer (Applied Biosystems) with peak positions identified by using a set of X-rhodamine (ROX)-labeled MapMarker1000 molecular weight standards (BioVentures). The raw capillary electrophoresis data was processed using Attagraph software (Attagene).

| Compound | outcome | AC50 |
| --- | --- | --- |
| O=C(NS(=O)(=O)/C=C/c1cccs1)c1ccc(F)cc1Br | inactive | – |
| COC(=O)[C@H]1[C@H]2C[C@@H]3c4[nH]c5cc(OC)ccc5c4CCN3C[C@H]2C[C@@H](OC(=O)c2cc(OC)c(OC)c(OC)c2)[C@@H]1OC | – | 3.49 µM (active) |
| C#CC(O)C(CC)CCCC (stereo not given) | inactive | – |
| O=[Si]=O | inactive | – |
| C=CCCCCCCCCCCCC | inactive | – |
| CC(N)=O | inactive | – |
| S=c1[nH]c2ccccc2s1 | inactive | – |
| CCCCOC(=O)CCCCC(=O)OCCCC | inactive | – |
| CCOCCOCCO | inactive | – |
| O=C1O[C@H]([C@H](O)CO)C(O)=C1O | inactive | – |
| CC(=O)[C@@]1(O)CC[C@H]2[C@@H]3CCC4=CC(=O)CC[C@]4(C)[C@H]3CC[C@@]21C | inactive | – |
| COc1ccc(OC(F)(F)F)cc1CN[C@H]1CCCN[C@H]1c1ccccc1 | inactive | – |
| C=CCc1ccc(OC)c(OC)c1 | inactive | – |
| Nc1nc(=S)c2[nH]cnc2[nH]1 | inactive | – |
| O=NO | inactive | – |
| CC(C)(O)c1ccc(CNC(=O)c2cccnc2Oc2ccc(F)cc2)cc1 | inactive | – |
| O=C(Oc1ccccc1)c1cccc(C(=O)Oc2ccccc2)c1 | inactive | – |
| Oc1ccc(O)cc1 | inactive | – |
| CCc1cc(C2=C(C(=O)O)N(c3ccccc3C(F)(F)F)S(=O)(=O)c3ccccc32)cc2c1OCO2 | – | 58.5 µM (active) |
| Cc1ccc(-c2cc(C(F)(F)F)nn2-c2ccc(S(N)(=O)=O)cc2)cc1 | – | 6.28 µM (active) |

| Compound | outcome | AC50 |
| --- | --- | --- |
| CC(=O)S[C@H](C(=O)N[C@H]1Cc2ccccc2[C@H]2CCC[C@@H](C(=O)O)N2C1=O)C(C)C | inactive | – |
| O=C1CCCCC1 | inactive | – |
| O=C(O)CN(CC(=O)O)CC(=O)O | inactive | – |
| CC(=O)O | inactive | – |
| CN(C)CCCN(C)CCCN(C)C | inactive | – |
| CCCC[C@H]1CN(CC2CCOCC2)C(=O)OC12CCN(C1(C)CCN(C(=O)c3c(C)ncnc3C)CC1)CC2 | inactive | – |
| CO[C@@H]1COCC[C@@H]1N[C@@H]1CC[C@@](C(=O)N2CCc3ncc(C(F)(F)F)cc3C2)(C(C)C)C1 | inactive | – |
| CC(=O)OCC(COC(C)=O)OC(C)=O | inactive | – |
| O=C1NC(=O)C(c2ccccc2)(c2ccccc2)N1 | inactive | – |
| CC(COCC(C)OC(=O)c1ccccc1)OC(=O)c1ccccc1 (stereo not given) | inactive | – |
| NCCOCCOCCN | inactive | – |
| CN(C)C(=O)NC1(c2ccccc2)CCN(CC[C@@]2(c3ccc(F)c(F)c3)CN(C(=O)c3ccccc3)CCO2)CC1 | – | 57.9 µM (active) |
| O=C(N[C@@H](c1ccccc1)[C@@H]1CCCCN1)c1cccc(C(F)(F)F)c1Cl | – | 38 µM (active) |
| CCCC(=O)O | inactive | – |
| O=C(O)c1cccnc1 | inactive | – |
| Oc1ccccc1O | inactive | – |
| CC1(C)C(=O)NC(=O)N1CO | inactive | – |
| CCCCc1nc2cccnc2n1Cc1ccc(-c2ccccc2-c2nnn[nH]2)cc1 | inactive | – |
| CCC(C)N(C)C(=O)c1cc2ccccc2c(-c2ccccc2Cl)n1 (stereo not given) | – | 97.4 µM (active) |
| O=C1OC(c2ccc(O)cc2)(c2ccc(O)cc2)c2ccccc21 | – | 45.1 µM (active) |
